Structures are written as SMILES.

This assay concerns Plasmodium falciparum NF54-HGL (transmission to Anopheles stephensi). As to the kind of experiment: percentage of barcode signal found in uninfected mosquitoes (transmission-blocking activity); higher = stronger blocking of transmission to mosquito, active = 80 or more. The note with it: 10 µM; gametocyte preincubation time 24 h; readout time post-feed 8 days. The protocol: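 The mixture was fed to Anopheles stephensi in 96-well plates as blood meals tagged with DNA-barcoded Asaia bacteria. Eight days later, mosquitoes were classed infected or uninfected by luminescence (mean + 5 SD of unfed controls). Barcodes were quantified by Luminex MagPlex-TAG in the pooled uninfected and infected Asaia cultures, background-corrected, and the score is % of barcode signal in uninfected mosquitoes = 100*Iu/(Iu+Ii).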
`COc1cncc(-c2cncc(N3CCN(c4ccncc4)CC3)n2)c1`: the “percentage of barcode signal found in uninfected mosquitoes” value (“percentage of barcode signal found” for short) is 63.9% (inactive).

As to `CC(=O)NC[C@@H]1CN(c2ccc(N3CCOCC3)c(F)c2)C(=O)O1`, the “percentage of barcode signal found” value was 4.01% (inactive).

On to `N=C(N)c1ccc(OCCCCCOc2ccc(C(=N)N)cc2)cc1`, for which the “percentage of barcode signal found” value was 77.2% (inactive).

As to `N=C(N)c1ccc(-c2cc(-c3ccccc3)on2)cc1`, the “percentage of barcode signal found” value is 33.2% (inactive).

For `CCCNC(=O)N1CCC2(CC1)CC(=O)c1cc(C)ccc1O2`, the “percentage of barcode signal found” value is 11.9% (inactive).

On to `CC(=O)Nc1ccc(NC(=O)c2cc(-c3cc(Cl)ccc3O)[nH]n2)cc1`, for which the “percentage of barcode signal found” value was 27.4% (inactive).

As for `COc1ccccc1CNC(=O)c1cc(C2CC2)nc2c1cnn2C(C)C`, the “percentage of barcode signal found” value was 62.8% (inactive).

Take `CC(C)(C)C1CCC(CC2=C(O)C(=O)c3ccccc3C2=O)CC1` (stereo not drawn): the “percentage of barcode signal found” value was 83.7% (active).

For the molecule `CC(C)N=c1cc2n(-c3ccc(Cl)cc3)c3ccccc3nc-2cc1Nc1ccc(Cl)cc1`, the “percentage of barcode signal found” value was 99.3% (active).

Turning to `Cc1cc(C)n2nc(C(=O)Nc3cc(C(F)(F)F)ccc3N3CCOCC3)nc2n1`, the “percentage of barcode signal found” value is 29.6% (inactive).

Regarding `CCCn1nnc(NC(=O)COc2ccc(C3CCCCC3)cc2)n1`, the “percentage of barcode signal found” value was 3.33% (inactive).

As to `Cc1noc(C)c1C(=O)N1CCCC(c2[nH]c3c(C)cccc3c2-c2ccncc2)C1` (stereo not drawn), the “percentage of barcode signal found” value was 69.1% (inactive).

On to `COc1cc(C2=NCCN2)ccc1-n1cc(-c2cccc(C3=NCCN3)c2)nn1`, for which the “percentage of barcode signal found” value was 46.2% (inactive).

`CC[C@@H]([C@H](C)O)n1ncn(-c2ccc(N3CCN(c4ccc(OC[C@@H]5CO[C@@](Cn6cncn6)(c6ccc(F)cc6F)C5)cc4)CC3)cc2)c1=O`: the “percentage of barcode signal found” value is 42.4% (inactive).

For the molecule `CN(C)CCNC(=O)N1CCCN(c2ncnc3cc(-c4ccccc4)sc23)CC1`, the “percentage of barcode signal found” value is 34.3% (inactive).

As to `OCCc1ccc(Nc2nccc(-c3nnc4ccccn34)n2)cc1`, the “percentage of barcode signal found” value was 77% (inactive).

In the case of `COc1cccn2c(C(=O)N3CCCCC3)c(C(F)(F)F)nc12`, the “percentage of barcode signal found” value was 27.1% (inactive).

Consider `CCc1nc2ccc(C(=O)NCc3ccc4c(c3)OCO4)cn2c1N(C)Cc1cccs1`, for which the “percentage of barcode signal found” value is 22.1% (inactive).

Regarding `O=S(=O)(c1ccc(Cl)cc1)N1CCN(C(=S)NCc2ccco2)CC1`, the “percentage of barcode signal found” value was 29.2% (inactive).

As to `CCN(CC)CCCCCCNc1cc(OC)cc2c(C)ccnc12`, the “percentage of barcode signal found” value is 55.8% (inactive).

With `Cc1nn2c(O)c3c(nc2c1-c1ccc(F)cc1)CCCC3`, the “percentage of barcode signal found” value is 9.19% (inactive).

Regarding `CCN(CC)S(=O)(=O)c1ccc(Cl)c(C(=O)Nc2ccc3nc(C)sc3c2)c1`, the “percentage of barcode signal found” value is 86.1% (active).

Regarding `CCc1nc2ccccc2n1CC(O)COc1cc(C)ccc1Cl` (stereo not drawn), the “percentage of barcode signal found” value is 41.3% (inactive).

Values taken from the supplement of paper PMC8726507.
